In PubChem BioAssay (Tox21):
Inconclusive results are not listed. Entries that show only a call come without a potency. Unmarked numbers belong to inactive results. Activity calls are given as the source filed them. The call rests on the fitted dose curve; in most records, active means well fitted cell-killing curve with a large enough effect in the repeat runs; inconclusive means weak or mixed curves, or effect the other way; inactive means flat fitted curve, though single readings scatter.

Experiment: qHTS RealTime-Glo MT Cell Viability Assay in HEK293 cells - 16 hour (AID 1224872); further: nearly all actives have a fitted effect of over 50% in size; on activity change, negative = cytotoxicity: top concentration of the series differs between compounds
Details: RealTime-Glo luminescence; series mostly up to 76.8 µM
From the text: National Center for Advancing Translational Sciences [NCATS]
NIH Chemical Genomics Center [NCGC]
U.S. Environmental Protection Agency [EPA]
National Institutes of Environmental Health Sciences [NIEHS]
National Toxicology Program [NTP]
U.S. Food and Drug Administration [FDA]
Measure of cell viability is critical in the cell-base assay. Analysis of cell viability is necessary for the characterization of cell responses to cytotoxic drugs and environmental stress. A RealTime-Glo MT Cell Viability Assay to monitor cell viability in real time of continues cell culture during 40 hours of compound treatment was used to screen Tox21 10K library compounds in Hek293 cells. The RealTime-Glo MT Cell Viability Assay is a nonlytic, homogeneous, bioluminescent method to measure cell viability in real time using a simple, plate-based method. The assay involves adding NanoLuc luciferase and a cell-permeant prosubstrate to cells in culture. Viable cells reduce the proprietary prosubstrate to generate a substrate for NanoLuc luciferase. This substrate diffuses from cells into the surrounding culture medium, where it is rapidly used by the NanoLuc Enzyme to produce a luminescent signal. The signal correlates with the number of viable cells, making the assay well suited for cytotoxicity studies.
Tox21 Assay Protocol Summary:
The mixture of Hek293 cell suspension and reagents were dispensed at 600cells/6 ul/well in 1536-well tissue culture treated black solid bottom plates using a Multidrop dispenser. After the assay plates were incubated at a 37 C/5% CO2 incubator for 5 hours, 23 nL of compounds dissolved in DMSO, positive and negative controls was transferred to the assay plate by a pintool work station. The plates were incubated at 37 C for 40 hours. The luminescence intensity were measured at 0h, 8h, 16h, 24h, 32h and 40h time points using ViewLux plate reader during compound treatment.
Potency means the concentration at half of the fitted maximal effect.

SMILES	Potency	activity change, negative = cytotoxicity
N#Cc1ccc(C/C(=N/NC(=O)Nc2ccc(OC(F)(F)F)cc2)c2cccc(C(F)(F)F)c2)cc1	inactive	–
CN1CCN(CCCN2c3ccccc3Sc3ccc(C(F)(F)F)cc32)CC1	21.3 µM (active)	–
CC(Cc1ccc(O)c(O)c1)C(C)Cc1ccc(O)c(O)c1 (stereo not given)	49 µM (active)	–
CC(C=O)c1ccccc1 (stereo not given)	inactive	–
CCC1(C)C(=O)N(Cl)C(=O)N1Cl (stereo not given)	inactive	–
O=c1cc[nH]cc1	inactive	–
CN1CCN(c2ccccc2/C=C2\SCCN(c3ccc(Cl)c(Cl)c3)C2=O)CC1	12.3 µM (active)	–
CCN(CCC#N)c1ccc(N=Nc2ccc([N+](=O)[O-])cc2)cc1	inactive	–
CCCCCCCCOC(=O)c1cc(O)c(O)c(O)c1	6.92 µM (active)	–
C=Cc1ccc(O)c(OC)c1	inactive	–
CCCCCN=C(N)N/N=C/c1c[nH]c2ccc(OC)cc12	4.77 µM (active)	–
CCCCCCCCCCCCS(=O)(=O)Cl	–	11.1% [at 15.8 µM]
CC(=O)Nc1ccc(N=Nc2cc(C)ccc2O)cc1	inactive	–
ClC(c1ccccc1)(c1ccccc1)c1ccccc1	inactive	–
CCc1cccc(CC)c1	inactive	–
COc1cc(/C=C/C(=O)CC(=O)/C=C/c2ccc(O)c(OC)c2)ccc1O	24.7 µM (active)	–
CSc1ccc(O)cc1C	inactive	–
CCCCCCCCCCCCCCCCC(C(=O)O)C(O)(CC(=O)O)C(=O)O (stereo not given)	inactive	–
C=C(C)CCO	inactive	–
Oc1ccc2c(c1)CCC2	inactive	–

SMILES	Potency	activity change, negative = cytotoxicity
Nc1ccc2c(S(=O)(=O)O)cccc2c1S(=O)(=O)O	inactive	–
Cc1ccc2nc(-c3ccc(N)cc3)sc2c1S(=O)(=O)O	inactive	–
c1ccc2cc3c4ccccc4c4ccccc4c3cc2c1	inactive	–
Clc1cccc(Cl)n1	inactive	–
CCc1cccc(C)c1N(C(=O)C(=O)O)C(C)COC (stereo not given)	inactive	–
c1ccc(-c2nc3ccccc3[nH]2)cc1	21.9 µM (active)	–
CC1=CC[C@@H](C(C)(C)O)CC1	inactive	–
CCCCCCCC/C=C\CCCCCCCC(=O)N(CCO)CCO	43.5 µM (active)	–
C=CC(=O)O[C@H]1C[C@@H]2CC[C@@]1(C)C2(C)C	inactive	–
Nc1cc([N+](=O)[O-])ccc1Cl	inactive	–
N#CCCOCCC#N	inactive	–
Cc1cccc(C)c1C	inactive	–
CCN(CC)c1ccc(N=Nc2ccccc2)cc1	49 µM (active)	–
COc1cc(OC)nc(NC(=O)NS(=O)(=O)Nc2ccccc2C(=O)N(C)C)n1	inactive	–
CC(CC(C)(C)C)CC(C)(C)CC(C)(C)C (stereo not given)	inactive	–
CN(C[C@@H](CC[N+]12CCC(C3CCCCC3)(CC1)CC2)c1ccc(Cl)c(Cl)c1)C(=O)c1cc(C(F)(F)F)cc(C(F)(F)F)c1	3.09 µM (active)	–
c1ccc2c(c1)-c1ccc3ccc4cccc5cc-2c1c3c45	inactive	–
COC(=O)c1ccc([N+](=O)[O-])cc1	inactive	–
Cc1ccc(C=O)cc1	inactive	–
Nc1ccc(Cl)c([N+](=O)[O-])c1	inactive	–
